Active and inactive are the calls of the source. How the source made its calls: active means hit-call score of the fitted dose curve at least 0.9, where 1 is the maximum; inactive means score below 0.9.
What was measured:
Settings in all cases: mRNA level, 48 h; actives raise or lower the signal
MYC, MYC (gene 4609) = test: LTEA_HepaRG_MYC: Life Technologies and Expression Analysis (LTEA) Assay for MYC using HepaRG (AID 2283518)
Method in brief: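 Cells are thawed, plated and cultured 48 h, then treated for 48 h with test chemicals (eight half-log concentrations from 100 uM, 0.5% DMSO vehicle). RNA is isolated and MYC expression quantified by qRT-PCR against three housekeeping genes.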

[1] = read-out: matrix metalloproteinase-3 (MMP3), MMP3 (gene 4314); test: LTEA_HepaRG_MMP3: Life Technologies and Expression Analysis (LTEA) Assay for matrix metalloproteinase-3 (MMP3) using HepaRG (AID 2283519)
Method in brief: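 Differentiated human HepaRG cells, plated 48 h on collagen I, were exposed in duplicate for 48 h in serum-free induction medium to eight half-log concentrations up to 100 uM in 0.5% DMSO. MMP3 mRNA was quantified by TaqMan qRT-PCR, normalised to ACTB, GAPDH and POLR2A.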

[2] = read-out: Paternally Expressed 10 (PEG10), PEG10 (gene 23089); test: LTEA_HepaRG_PEG10: Life Technologies and Expression Analysis (LTEA) Assay for Paternally Expressed 10 (PEG10) using HepaRG (AID 2283520)
Method in brief: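 HepaRG, 48 h post-plating → serum-free induction medium → 48 h chemical exposure (duplicate, 8-pt, max 100 uM, half-log, 0.5% DMSO) → lysis in RLT → TaqMan qRT-PCR for PEG10, ACTB/GAPDH/POLR2A normalisation.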

[3] = read-out: Nuclear factor NF-kappa-B p105 subunit (Homo sapiens) (UniProt P19838); test: LTEA_HepaRG_NFKB1: Life Technologies and Expression Analysis (LTEA) Assay for Nuclear Factor Kappa B Subunit 1 (NFKB1) using HepaRG (AID 2283521)
Method in brief: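 NFKB1 transcript was measured by TaqMan qRT-PCR on Fluidigm arrays, normalised to three housekeeping genes and fitted in both directions against 0.5% DMSO. HepaRG cells were dosed in duplicate for 48 h in serum-free induction medium, eight half-log steps from 100 uM.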

[4] = read-out: Protein phosphatase 2A (PPP2R4), PTPA (gene 5524); test: LTEA_HepaRG_PPP2R4: Life Technologies and Expression Analysis (LTEA) Assay for Protein phosphatase 2A (PPP2R4) using HepaRG (AID 2283522)
Method in brief: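 Readout is PPP2R4 transcript level by microfluidic qRT-PCR after 48 h chemical treatment of human HepaRG liver cells. Concentrations spanned 100 uM downward in half-log steps; gain or loss of signal was fitted relative to DMSO.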

[5] = read-out: Phosphatase and tensin (PTEN), PTEN (gene 5728); test: LTEA_HepaRG_PTEN: Life Technologies and Expression Analysis (LTEA) Assay for Phosphatase and tensin (PTEN) using HepaRG (AID 2283523)
Method in brief: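 Differentiated human HepaRG cells, plated 48 h then switched to serum-free induction medium, were exposed in duplicate for 48 h to eight half-log concentrations up to 100 uM in 0.5% DMSO. PTEN mRNA measured by TaqMan qRT-PCR, normalized to ACTB/GAPDH/POLR2A, bidirectional fit versus DMSO.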

[6] = read-out: solute carrier (SLC22A1), SLC22A1 (gene 6580); test: LTEA_HepaRG_SLC22A1: Life Technologies and Expression Analysis (LTEA) Assay for solute carrier (SLC22A1) using HepaRG (AID 2283524)
Method in brief: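 Human HepaRG cells were plated 48 h, switched to serum-free induction medium, then exposed in duplicate for 48 h to 8-point half-log series from 100 uM in 0.5% DMSO. SLC22A1 mRNA measured by qRT-PCR, normalized to ACTB/GAPDH/POLR2A, fitted bidirectionally versus DMSO.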

[7] = read-out: Pyruvate Dehydrogenase Kinase 4 (PDK4), PDK4 (gene 5166); test: LTEA_HepaRG_PDK4: Life Technologies and Expression Analysis (LTEA) Assay for Pyruvate Dehydrogenase Kinase 4 (PDK4) using HepaRG (AID 2283525)
Method in brief: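 Differentiated human HepaRG cells, pre-cultured 48 h, were exposed in duplicate for 48 h in serum-free induction medium to eight half-log concentrations up to 100 uM in 0.5% DMSO. PDK4 mRNA was quantified by qRT-PCR, normalized to ACTB, GAPDH and POLR2A, bidirectional fitting versus DMSO.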

[8] = read-out: NAD(P)H dehydrogenase [quinone] 1 (NQO1), NQO1 (gene 1728); test: LTEA_HepaRG_NQO1: Life Technologies and Expression Analysis (LTEA) Assay for NAD(P)H dehydrogenase [quinone] 1 (NQO1) using HepaRG (AID 2283526)
Method in brief: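 HepaRG, 48 h post-plating → serum-free induction medium → test chemical 48 h (duplicate, 100 uM top, half-log x8, 0.5% DMSO) → RNA isolation → qRT-PCR, ACTB/GAPDH/POLR2A normalization; bidirectional curve fit vs DMSO baseline.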

[9] = read-out: Nuclear factor erythroid 2-related factor 2 (Homo sapiens) (UniProt Q16236); test: LTEA_HepaRG_NFE2L2: Life Technologies and Expression Analysis (LTEA) Assay for Nuclear factor erythroid 2-related factor 2 (NFE2L2) Transcription Factor using HepaRG (AID 2283527)
Method in brief: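 Differentiated human HepaRG cells in serum-free induction medium were exposed for 48 h to eight concentrations (top 100 uM, half-log dilutions, 0.5% DMSO), in duplicate. NFE2L2 mRNA was quantified by TaqMan qRT-PCR, normalized to ACTB, GAPDH and POLR2A, with bidirectional fitting versus DMSO.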

[10] = read-out: succinate dehydrogenase complex iron sulfur subunit B (SDHB), SDHB (gene 6390); test: LTEA_HepaRG_SDHB: Life Technologies and Expression Analysis (LTEA) Assay for succinate dehydrogenase complex iron sulfur subunit B (SDHB) using HepaRG (AID 2283528)
Method in brief: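 SDHB transcript level read by TaqMan qRT-PCR, housekeeping-normalised (ACTB, GAPDH, POLR2A), after 48 h chemical treatment of plated HepaRG cells; eight concentrations top 100 uM, half-log steps, 0.5% DMSO, duplicates; fitted both directions against DMSO.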

[11] = read-out: Signal transducer and activator of transcription 3 (Homo sapiens) (UniProt P40763); test: LTEA_HepaRG_STAT3: Life Technologies and Expression Analysis (LTEA) Assay for Signal transducer and activator of transcription (STAT3) using HepaRG (AID 2283529)
Method in brief: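 Differentiated human HepaRG cells in serum-free induction medium were exposed in duplicate for 48 h to eight half-log concentrations up to 100 uM in 0.5% DMSO. STAT3 mRNA was quantified by TaqMan qRT-PCR, normalized to ACTB, GAPDH and POLR2A, and fitted bidirectionally against DMSO.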

[12] = read-out: solute carrier (SLCO1B1), SLCO1B1 (gene 10599); test: LTEA_HepaRG_SLCO1B1: Life Technologies and Expression Analysis (LTEA) Assay for solute carrier (SLCO1B1) using HepaRG (AID 2283530)
Method in brief: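 Gain or loss of SLCO1B1 mRNA is fitted against the 0.5% DMSO vehicle in human HepaRG liver cells treated 48 h at up to 100 uM in half-log steps. Expression comes from qRT-PCR normalized to endogenous controls.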

[13] = read-out: sulfotransferase 2A1 (SULT2A1), SULT2A1 (gene 6822); test: LTEA_HepaRG_SULT2A1: Life Technologies and Expression Analysis (LTEA) Assay for sulfotransferase 2A1 (SULT2A1) using HepaRG (AID 2283531)
Method in brief: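 Cells were plated and cultured 48 h, switched to serum-free induction medium, then dosed in duplicate for 48 h (8 concentrations, max 100 uM). RNA was isolated and SULT2A1 expression measured by qRT-PCR; gain or loss of signal fitted relative to DMSO.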

[14] = read-out: Transforming Growth Factor (TGFA), TGFA (gene 7039); test: LTEA_HepaRG_TGFA: Life Technologies and Expression Analysis (LTEA) Assay for Transforming Growth Factor (TGFA) using HepaRG (AID 2283532)
Method in brief: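 Differentiated human HepaRG cells, plated 48 h then switched to serum-free induction medium, were exposed in duplicate for 48 h to 8-point half-log series from 100 uM in 0.5% DMSO. TGFA mRNA measured by qRT-PCR, normalized to ACTB/GAPDH/POLR2A, bidirectional fit versus DMSO.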

[15] = read-out: Transforming Growth Factor (TGFB1), TGFB1 (gene 7040); test: LTEA_HepaRG_TGFB1: Life Technologies and Expression Analysis (LTEA) Assay for Transforming Growth Factor (TGFB1) Transporter using HepaRG (AID 2283533)
Method in brief: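 Expression change of TGFB1 in human HepaRG cells is measured after a 48 h chemical exposure, up to 100 uM in 0.5% DMSO vehicle. Curves are fitted in both directions relative to the DMSO baseline.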

[16] = read-out: Tumor necrosis factor receptor 1 (TNFRSF1A), TNFRSF1A (gene 7132); test: LTEA_HepaRG_TNFRSF1A: Life Technologies and Expression Analysis (LTEA) Assay for Tumor necrosis factor receptor 1 (TNFRSF1A) using HepaRG (AID 2283535)
Method in brief: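 Expression of TNFRSF1A in human HepaRG liver cells was measured by qRT-PCR 48 h after chemical dosing (maximum 100 uM). Bidirectional curve fitting used 0.5% DMSO as baseline.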

[17] = read-out: Thyroid Hormone Responsive (THRSP), THRSP (gene 7069); test: LTEA_HepaRG_THRSP: Life Technologies and Expression Analysis (LTEA) Assay for Thyroid Hormone Responsive (THRSP) using HepaRG (AID 2283536)
Method in brief: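 Differentiated human HepaRG cells were exposed in duplicate for 48 h in serum-free induction medium to eight concentrations (top 100 uM, half-log steps, 0.5% DMSO). Expression was quantified by TaqMan qRT-PCR, normalized to ACTB, GAPDH and POLR2A, with bidirectional fitting against DMSO.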

[18] = read-out: Cellular tumor antigen p53 (Homo sapiens) (UniProt P04637); test: LTEA_HepaRG_TP53: Life Technologies and Expression Analysis (LTEA) Assay for Tumor Protein P53 (TP53) using HepaRG (AID 2283537)
Method in brief: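 TP53 transcript measured by qRT-PCR, normalized to three housekeeping genes, after 48 h treatment of human HepaRG cultures with chemicals from 100 uM downward in half-log steps (0.5% DMSO vehicle, serum-free induction medium). Up- or down-regulation fitted against DMSO.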

TIMP1, TIMP1 (gene 7076) = test: LTEA_HepaRG_TIMP1: Life Technologies and Expression Analysis (LTEA) Assay for TIMP1 using HepaRG (AID 2283534);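 further: TaqMan qRT-PCR signal normalized to ACTB GAPDH and POLR2A housekeeping genes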
Method in brief: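 We dosed human liver HepaRG cultures for 48 hours with up to 100 uM test chemical and measured TIMP1 expression by qRT-PCR. Activity in either direction is fitted relative to the 0.5% DMSO vehicle.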

Measured: outcome

Cellular tumor antigen p53 (Homo sapiens), sequence (P04637 whole entry, looked up): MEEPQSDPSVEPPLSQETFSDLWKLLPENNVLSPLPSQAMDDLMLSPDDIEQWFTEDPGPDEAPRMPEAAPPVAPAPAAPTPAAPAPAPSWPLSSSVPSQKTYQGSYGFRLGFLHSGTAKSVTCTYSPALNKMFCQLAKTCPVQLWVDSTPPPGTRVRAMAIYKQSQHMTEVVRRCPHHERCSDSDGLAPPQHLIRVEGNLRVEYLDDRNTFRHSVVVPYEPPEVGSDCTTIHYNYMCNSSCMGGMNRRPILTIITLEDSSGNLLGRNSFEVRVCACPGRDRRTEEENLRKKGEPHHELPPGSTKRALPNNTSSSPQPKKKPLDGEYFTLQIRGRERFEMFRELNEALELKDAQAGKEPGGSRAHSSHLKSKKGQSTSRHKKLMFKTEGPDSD
Signal transducer and activator of transcription 3 (Homo sapiens), sequence (P40763 whole entry, looked up): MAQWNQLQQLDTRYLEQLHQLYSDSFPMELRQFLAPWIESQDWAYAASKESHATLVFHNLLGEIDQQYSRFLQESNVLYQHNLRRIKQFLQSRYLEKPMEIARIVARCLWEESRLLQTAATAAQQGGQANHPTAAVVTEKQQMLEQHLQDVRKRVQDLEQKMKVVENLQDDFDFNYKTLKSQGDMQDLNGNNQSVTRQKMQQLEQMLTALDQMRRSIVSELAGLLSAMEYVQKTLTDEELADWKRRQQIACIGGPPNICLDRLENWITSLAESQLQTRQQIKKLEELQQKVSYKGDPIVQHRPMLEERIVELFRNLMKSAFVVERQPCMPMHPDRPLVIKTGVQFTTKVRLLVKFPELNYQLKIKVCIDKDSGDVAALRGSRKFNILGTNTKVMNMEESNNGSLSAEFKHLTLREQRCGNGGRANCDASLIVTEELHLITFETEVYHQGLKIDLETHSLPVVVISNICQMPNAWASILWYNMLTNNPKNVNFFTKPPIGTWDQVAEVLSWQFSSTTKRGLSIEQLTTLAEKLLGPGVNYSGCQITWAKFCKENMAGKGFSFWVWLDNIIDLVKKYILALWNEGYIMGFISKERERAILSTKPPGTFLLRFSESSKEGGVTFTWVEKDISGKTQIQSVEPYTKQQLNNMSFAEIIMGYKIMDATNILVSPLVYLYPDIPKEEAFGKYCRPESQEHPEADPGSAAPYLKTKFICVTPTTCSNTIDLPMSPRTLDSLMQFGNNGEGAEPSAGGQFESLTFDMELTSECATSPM
Nuclear factor erythroid 2-related factor 2 (Homo sapiens), sequence (Q16236 whole entry, looked up): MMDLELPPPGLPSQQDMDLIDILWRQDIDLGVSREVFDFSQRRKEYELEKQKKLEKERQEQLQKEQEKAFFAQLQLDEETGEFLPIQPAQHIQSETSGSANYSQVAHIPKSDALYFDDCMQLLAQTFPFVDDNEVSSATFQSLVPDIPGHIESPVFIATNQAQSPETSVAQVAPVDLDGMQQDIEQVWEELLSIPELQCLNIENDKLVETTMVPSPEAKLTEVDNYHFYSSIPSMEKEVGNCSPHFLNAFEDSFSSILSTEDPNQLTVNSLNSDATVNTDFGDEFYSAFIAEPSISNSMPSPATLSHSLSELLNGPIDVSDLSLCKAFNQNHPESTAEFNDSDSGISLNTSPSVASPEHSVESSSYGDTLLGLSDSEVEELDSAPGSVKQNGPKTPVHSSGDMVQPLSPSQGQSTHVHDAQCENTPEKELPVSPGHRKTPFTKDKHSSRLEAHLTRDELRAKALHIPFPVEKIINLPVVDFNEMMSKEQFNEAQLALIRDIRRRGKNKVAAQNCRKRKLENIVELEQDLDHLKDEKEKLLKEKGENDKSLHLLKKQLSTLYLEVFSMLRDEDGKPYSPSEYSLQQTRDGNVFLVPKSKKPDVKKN
Nuclear factor NF-kappa-B p105 subunit (Homo sapiens), sequence (P19838 whole entry, looked up): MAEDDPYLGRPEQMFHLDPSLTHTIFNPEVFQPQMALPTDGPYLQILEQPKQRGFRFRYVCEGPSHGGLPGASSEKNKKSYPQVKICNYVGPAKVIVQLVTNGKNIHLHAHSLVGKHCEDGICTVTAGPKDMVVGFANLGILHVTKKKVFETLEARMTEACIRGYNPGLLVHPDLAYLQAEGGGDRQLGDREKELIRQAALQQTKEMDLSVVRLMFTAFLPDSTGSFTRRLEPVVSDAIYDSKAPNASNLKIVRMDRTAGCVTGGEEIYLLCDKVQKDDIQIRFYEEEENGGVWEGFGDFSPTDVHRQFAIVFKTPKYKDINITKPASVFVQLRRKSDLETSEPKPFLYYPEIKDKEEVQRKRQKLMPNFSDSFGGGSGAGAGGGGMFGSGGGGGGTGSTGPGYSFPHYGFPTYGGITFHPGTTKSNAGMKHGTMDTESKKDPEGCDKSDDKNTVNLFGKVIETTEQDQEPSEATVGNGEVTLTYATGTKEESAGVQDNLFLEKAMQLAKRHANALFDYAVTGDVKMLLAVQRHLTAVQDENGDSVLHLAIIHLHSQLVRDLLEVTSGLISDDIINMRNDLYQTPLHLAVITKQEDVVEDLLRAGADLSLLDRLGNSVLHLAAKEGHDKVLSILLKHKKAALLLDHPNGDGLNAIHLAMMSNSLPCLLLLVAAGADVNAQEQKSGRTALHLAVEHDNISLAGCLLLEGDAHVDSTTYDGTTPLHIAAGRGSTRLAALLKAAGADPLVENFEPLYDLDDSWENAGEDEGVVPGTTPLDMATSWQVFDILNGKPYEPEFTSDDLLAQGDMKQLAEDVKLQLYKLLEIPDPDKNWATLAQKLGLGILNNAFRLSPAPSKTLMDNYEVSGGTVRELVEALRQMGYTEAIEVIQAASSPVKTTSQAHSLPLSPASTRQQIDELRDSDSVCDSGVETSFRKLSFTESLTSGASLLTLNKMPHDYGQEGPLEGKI

CN(C)CCCN(C)CCCN(C)C
not listed: TIMP1, TIMP1 (gene 7076)
inactive: all other assays above

Cn1cnc2c1c(=O)[nH]c(=O)n2C
not listed: [18] | TIMP1, TIMP1 (gene 7076)
inactive: all other assays above

CCCCCCC(CCCCCCCCCCC(=O)OCC(COC(C)=O)OC(C)=O)OC(C)=O (stereo not drawn)
not listed: TIMP1, TIMP1 (gene 7076)
inactive: all other assays above

O=C(O)c1[nH]n(-c2ccc(S(=O)(=O)O)cc2)c(=O)c1N=Nc1ccc(S(=O)(=O)O)cc1
inactive: all assays above

CC(C)COC(=O)CCCCC(=O)OCC(C)C
not listed: [18] | TIMP1, TIMP1 (gene 7076)
inactive: all other assays above

NCCOCCOCCN
inactive: all assays above

CC1(C)C(=O)NC(=O)N1CO
not listed: TIMP1, TIMP1 (gene 7076)
inactive: all other assays above

Reference: PubChem BioAssay (EPA / NIEHS)
